Screens as filed in PubChem.
Hits are enriched below; roughly 2.4% of the tested compounds scored in any of these assays.
D2 PAM-1 – positive allosteric modulators of human D2 dopamine receptor | P14416 | HEK293 T-REx D2, calcium flux, EC20 dopamine potentiation | potentiation, % at 10 µM | hit rate 0.34% among 340,000 | AID 485347;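 active = potentiation over 3 SD above the plate norm, cut at about 30% in these data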; note: 0% is about no effect
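Cells plated with tetracycline inducer and held overnight at 30 C; calcium dye loaded 30–90 min at room temperature; baseline taken, compound added and read 180 s; EC20 dopamine then added and read 180 s.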
D2 ag-1 – activates the human D2 dopamine receptor. activation, % at 2 µM. hit rate 0.53% among 340,000. HEK293 T-REx D2 cells, calcium flux agonist mode. P14416;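 active = activation over 3 SD above normal in the single-dose calcium agonist read, cut at about 30% in these data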; note: 0% is about no effect
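HEK293 Trex D2 cells, tetracycline-induced, o/n 30 C 5% CO2; no-wash Ca dye, RT 30–90 min; 10-cycle baseline, 23 nl cpd added, kinetic Ca read 180 s; agonist hits = positive Ca response.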
D2 ag-2 – activates the human D2 dopamine receptor; DiscoveRx PathHunter D2 beta-arrestin, luminescence, 90 min; 100% = 57 uM dopamine signal; activation, % (no concentration beside the values); hit rate 0.084% among 360,000; in the data active = activation above about 40%; inconclusive = between about 15% and that limit
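DiscoveRx PathHunter D2 beta-arrestin cells (2,100/well) attached overnight, then compound-stimulated 90 min at 37 C in HBSS/10 mM HEPES/0.1% Tween-20 buffer; beta-galactosidase complementation read by luminescence after 1 h at ambient temperature. Dopamine 57 uM final (EC100) as control.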
D2 PAM-2 – potentiates the human D2 dopamine receptor allosterically. P14416. DiscoveRx D2 beta-arrestin cells, luminescence, 90 min; 100% = 57 uM dopamine signal. potentiation, % (no concentration beside the values). hit rate 0.23% among 360,000. AID 624464; in the data active = potentiation above about 50%; inconclusive = mostly about 30% to 49%
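D2 cells co-treated with compound plus 50 nM dopamine (EC20) for 90 min at 37 deg C to detect potentiation. Beta-arrestin recruitment was read as enzyme-fragment luminescence after 1 h at ambient temperature. Full response was set by 57 uM dopamine.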
D2 antag – antagonists of human D2 dopamine receptor; HEK293 TREx D2 cells, calcium flux, dopamine EC80; hit rate 2% among 340,000; inhibition, % at 10 µM; in the data active = inhibition above about 30%; inactive = below that, where a call was filed; note: 0% is about no effect
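Overnight-induced (tetracycline, 30 C) HEK293 T-REx cells carrying force-coupled D2 receive a no-wash calcium dye, then compound, then EC80 dopamine at 180 s; signals are read kinetically throughout.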
D3 arrestin ag – activates human D3 dopamine receptor beta-arrestin recruitment; hit rate 4% among 2,300; DiscoveRx D3 beta-arrestin cells, luminescence, 90 min; shares compounds with D2 ag-1; Potency, µM (series often up to 76.9 µM), inactives show at the top dose activation, most hits filed as activators;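 note: potency is the fitted concentration of half-maximal effect; 100% = dopamine control response; nearly all actives have a fitted effect of over 70% in size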
Target sequence (P35462 whole entry, looked up): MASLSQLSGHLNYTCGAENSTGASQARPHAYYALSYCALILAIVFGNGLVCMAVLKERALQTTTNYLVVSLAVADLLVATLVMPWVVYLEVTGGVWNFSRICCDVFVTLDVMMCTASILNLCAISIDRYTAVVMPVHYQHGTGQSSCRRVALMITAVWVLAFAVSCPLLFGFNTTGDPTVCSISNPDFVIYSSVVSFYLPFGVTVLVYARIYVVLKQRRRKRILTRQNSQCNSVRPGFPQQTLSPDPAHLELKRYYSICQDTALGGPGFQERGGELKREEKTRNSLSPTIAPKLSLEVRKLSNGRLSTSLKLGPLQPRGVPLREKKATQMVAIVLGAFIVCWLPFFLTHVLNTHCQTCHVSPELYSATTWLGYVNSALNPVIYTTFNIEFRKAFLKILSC
D2 ag-3 – activates human D2 dopamine receptor in D3 counterscreen | shares compounds with D2 ag-1 | DiscoveRx PathHunter D2 beta-arrestin, luminescence, 90 min; response scale: percent relative to full dopamine signal | Potency, µM (titrated, usually from 76.9 µM), without a hit: top-dose activation, actives largely listed as activators | hit rate 5.9% among 2,300 | AID 720507; note: potency is the fitted concentration of half-maximal effect; % of control where 0% means no effect; nearly all actives have a fitted effect of over 70% in size
Active calls of the source: *; ? = inconclusive; / = no result given. Unless noted, calls come from the whole dose curve; as a rule, active = well fitted activation curve with a large enough effect; inconclusive = small, poorly fitted or top-dose-only effect; inactive = flat fitted curve, though single readings scatter.

SMILES | D2 PAM-1 | D2 ag-1 | D2 ag-2 | D2 PAM-2 | D2 antag | D3 arrestin ag | D2 ag-3
CCN1/C(=C/C=C/C2=[N+](CC)c3ccccc3C2(C)C)C(C)(C)c2ccccc21 | / | / | -5 | -50 | / | / | /
CN1CCN(c2ccc([N+](=O)[O-])cc2Cl)CC1 | -7 | 1 | -3 | -16 | 10 | / | /
C[C@H](NC(=O)CCC(=O)N1C[C@H]2C[C@H](C1)c1cccc(=O)n1C2)c1ccccc1 | -6 | 0 | 2 | 5 | 17 | / | /
COc1ccc(C(=O)C(Cc2ccccc2)N(C)C)cc1 (centres undefined) | -3 | 1 | -2 | -21 | 1 | / | /
Cc1ccc(-n2c(=O)[nH]c3ccc(Br)cc3c2=O)cc1 | -5 | 0 | / | / | / | / | /
Cc1ccc(Cn2cccc(C(=O)Nc3ccc4c(c3)OCO4)c2=O)cc1 | 0 | 0 | / | / | / | / | /
CC(C)C[C@H]1C(=O)N2CCC[C@H]2[C@]2(O)O[C@](NC(=O)[C@@H]3C=C4c5cccc6[nH]cc(c56)C[C@H]4N(C)C3)(C(C)C)C(=O)N12 | -20 | 76* | 106* | ? | 72* | ? | 1µM*
CC(=O)NC1=C(N2CC2C)C(=O)C(NC(C)=O)=C(N2CC2C)C1=O (centres undefined) | / | / | 10 | 95* | / | / | /
CCC(=NCc1ccco1)c1c(O)n(-c2ccccc2C)c(=O)[nH]c1=O | -9 | 0 | -1 | -5 | -9 | -11% | -6%
O=[N+]([O-])c1ccc(CN2CC=C(c3ccccc3)CC2)cc1 | -50 | 78* | -1 | -21 | 89* | 5% | 10%
OC(CNC1CCCCC1)C(F)(F)F (centres undefined) | -2 | -1 | -2 | -4 | 40* | / | /
COCc1ccc(CN2CCCC(C(=O)c3sccc3C)C2)o1 (centres undefined) | -25 | 1 | -1 | -19 | 38* | / | /
CCOC(=O)C(O)(c1ccc(NC(=S)NC(=O)c2ccc(Cl)cc2Cl)c(C)c1)C(F)(F)F (centres undefined) | 18 | 27 | -3 | -14 | 5 | 10% | -1%
O=[N+]([O-])c1cccc2c([N+](=O)[O-])cccc12 | -4 | -1 | 2 | 2 | 5 | 3% | 1%
CCN(CC)c1ccc(/C=C2\C(=O)NC(=S)N(C)C2=O)o1 | 4 | 33* | 2 | -3 | 10 | -28% | -10%
CCN(CC)CCCC(C)N=C(c1ccccc1)c1c(O)n(C)c(=O)n(C)c1=O (centres undefined) | -17 | 38* | 9 | -13 | 69* | 26% | 21%
O=C(c1ccc2c(c1)N(Cc1ccc(F)cc1Cl)C(=O)c1ccccc1S2)N1CCC2(CC1)OCCO2 | -5 | 0 | / | / | / | / | /
O=S1(=O)N(Cc2ccccc2)CCCN1Cc1ccc(F)cc1Cl | -4 | 0 | / | / | / | / | /
O=c1[nH]c2ccccc2n1CCCN1CCC(n2c(=O)[nH]c3cc(Cl)ccc32)CC1 | / | / | / | / | 97* | / | /
NCCCN1CCN(c2ccccc2)CC1 | 8 | -1 | ? | 15 | 95* | 14% | 16%
CCOc1ccc(N2C(=O)NC(=O)/C(=C\c3ccc(N4CCOCC4)cc3C)C2=O)cc1 | -17 | 55* | 2 | 10 | 6 | 1% | 1%
COc1ccccc1N1CCN(Cc2ccc(Br)s2)CC1 | -23 | 61* | 1 | -4 | 85* | -8% | 8%
Oc1cc2c(cc1CN1CCN(c3ccccc3F)CC1)OCO2 | -29 | 66* | 14 | -10 | 76* | -3% | 27%
CCc1nc(SC)ncc1C(=O)Nc1ccc(Cl)cc1C(=O)c1ccccc1 | / | -1 | / | / | / | / | /
Cc1nn(CC(C)C)c(Cl)c1C(=O)NC1CCCCC1 | 2 | 0 | -3 | 22 | 30* | / | /
SMILES | D2 PAM-1 | D2 ag-1 | D2 ag-2 | D2 PAM-2 | D2 antag | D3 arrestin ag | D2 ag-3
Nc1c([N+](=O)[O-])cc(F)c(N2CCNCC2)c1Br | 11 | -4 | 1 | -12 | 10 | / | /
COC(=O)C1=C(c2c(C)noc2C)C[C@@H]2CC[C@H]1N2C(=O)NC(C)C | -1 | 0 | -1 | -3 | 42* | -7% | -1%
NNC(N)=O | 2 | 0 | -5 | -4 | 31* | -20% | -3%
Cc1ccc(CN2Cc3ccc(Br)cc3-n3nncc3C2)cc1 | / | / | -2 | -4 | / | / | /
C#CC1(O)CCC2C3CCC4=C/C(=N/OCC(=O)NCC(=O)NC(C(=O)O)C(C)C)CC[C@]4(C)C3CC[C@@]21C (some centres undefined) | -9 | 1 | 1 | -5 | 60* | / | /
CCN(C(=O)CN1CC=C(c2ccccc2)CC1)c1c(N)n(Cc2ccccc2)c(=O)[nH]c1=O | -8 | 11 | -2 | -9 | -13 | -12% | 2%
O=C(CN1CC=C(c2ccccc2)CC1)Nc1c(Cl)cccc1Cl | -23 | 27 | -4 | -29 | 7 | / | /
COc1ccc(NC(=O)c2cccn(Cc3ccc(Cl)cc3)c2=O)c(OC)c1 | / | 1 | / | / | / | / | /
COc1c2c(cc3c1OCO3)CC[N+](C)=C2 | -14 | 23 | -2 | -4 | -9 | -8% | -6%
CN1CC(C(=O)c2ccc(F)cc2)C(c2c(F)cccc2Cl)C1 (centres undefined) | -12 | 0 | -3 | -24 | 5 | / | /
CC1CCN(C(=O)COC(=O)c2cn(C)c3ccccc23)CC1 | -18 | 0 | -1 | -4 | 3 | / | /
COc1cc(/C=C/[N+](=O)[O-])ccc1O | 5 | 2 | -1 | 0 | -18 | / | /
C=C[C@@H]1C2=CCOC(=O)C2=CO[C@H]1O[C@@H]1O[C@H](CO)[C@@H](O)[C@H](O)[C@H]1O | 13 | 0 | 0 | 4 | 7 | -7% | -1%
Cc1ccc(C)c(CN2C(=O)c3ccccc3Sc3ccc(C(=O)N4CCC5(CC4)OCCO5)cc32)c1 | 6 | 1 | / | / | / | / | /
COc1ccc(-n2c(/C=C\c3ccccc3F)nc3ccccc3c2=O)cc1OC | -7 | 0 | / | / | / | / | /
Cc1ccc(NC(=O)CN2C(=O)CN=C(c3ccccc3)c3ccccc32)cc1Cl | -11 | 0 | / | / | / | / | /
NC1CCc2cc(O)c(O)cc2C1 (centres undefined) | -28 | 91* | 100* | 103* | 101* | 0.022µM* | 0.014µM*
O=C(CN1CC=C(c2ccccc2)CC1)NC(=O)NCc1ccco1 | -17 | 54* | 6 | -9 | 40* | 13% | 14%
COC(=O)C1=C(c2ccc(F)cc2OCc2ccccc2)C[C@@H]2CC[C@H]1N2C(=O)NCc1ccccc1Cl | 17 | 0 | 1 | -21 | -22 | -1% | -2%
O=C1NC(=S)N(c2ccc(Cl)cc2)C(=O)/C1=C/N1CCN(C(=O)c2ccco2)CC1 | -9 | 26 | 1 | -13 | 5 | -6% | 3%
N#CC1=C(N)Oc2c(c(=O)oc3ccccc23)C1c1ccncc1 (centres undefined) | -8 | 0 | 0 | -7 | -11 | / | /
